Screens deposited in PubChem by Sanford-Burnham Center for Chemical Genomics.
CYP2C9 inhib = blocks human cytochrome P450 2C9; P11712; inhibition, % at 5 µM; 20% of 96,000 active; CYP2C9 Supersomes, luciferin-H conversion, luminescence;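 active means blocking of liver enzyme CYP2C9 beyond about 50% at 5 µM, limit read from the data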
CYP2C9 act = increases human cytochrome P450 2C9 activity; P11712; recombinant CYP2C9, luciferin-H conversion, luminescence; stronger effect = higher value; factor 1 = untreated enzyme, 0 = blocked; activation factor at 5 µM; 1.4% of 96,000 active;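 active means activation factor of 2 or more for CYP2C9 at a 5 µM dose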;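 further: 0 = sulfaphenazole-blocked wells and 1 = vehicle-only wells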
CYP2C19 act = increases human CYP2C19 enzyme activity; P33261; recombinant CYP2C19, luciferin-H EGE luminescence; stronger effect = higher value; 0 = fully inhibited enzyme, 1 = untreated enzyme; activation factor at 5 µM; 96,000 tested, under 10 active; AID 1025;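 active means activation factor of at least 2 at 5 µM in the primary screen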;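 further: 0 = wells with 2.5 mM tranylcypromine and 1 = vehicle-only wells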
PLAP activator = activators of human placental alkaline phosphatase | P05187 | purified PLAP enzyme, luminescent substrate read-out; stronger effect = higher value | activation fold at 20 µM | 1.2% of 96,000 active | AID 696; in the data active means activation fold above about 2
Target sequence (P05187 whole entry, looked up): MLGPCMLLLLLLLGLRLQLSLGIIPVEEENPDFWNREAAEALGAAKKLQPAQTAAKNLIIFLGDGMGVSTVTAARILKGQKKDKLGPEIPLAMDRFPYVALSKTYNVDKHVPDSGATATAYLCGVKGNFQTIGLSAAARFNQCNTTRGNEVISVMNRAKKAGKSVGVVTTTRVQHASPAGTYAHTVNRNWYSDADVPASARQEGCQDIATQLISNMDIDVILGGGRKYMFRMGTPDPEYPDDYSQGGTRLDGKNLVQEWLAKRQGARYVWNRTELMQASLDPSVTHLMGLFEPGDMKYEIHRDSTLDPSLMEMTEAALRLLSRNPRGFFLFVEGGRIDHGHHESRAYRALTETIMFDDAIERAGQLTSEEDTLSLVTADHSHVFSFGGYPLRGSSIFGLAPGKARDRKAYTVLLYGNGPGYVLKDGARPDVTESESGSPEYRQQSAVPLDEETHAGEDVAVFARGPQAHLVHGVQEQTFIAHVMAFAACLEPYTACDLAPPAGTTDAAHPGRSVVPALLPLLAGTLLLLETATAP
CYP2C19 inh = human CYP2C19 inhibition. P33261. CYP2C19 Supersomes, luciferin-H EGE luminescence, 30 min. inhibition, % at 5 µM. 21% of 96,000 active;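 active means CYP2C19 inhibition above a set limit at 5 µM in the primary screen, cut at about 50% in these data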;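 further: plate controls were negative control wells for no effect and 2.5 mM tranylcypromine positive control for full effect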
An asterisk follows results filed as active. Compounds with a hit are over-represented: about 31% of the library has one in this group of screens.

SMILES	CYP2C9 inhib	CYP2C9 act	CYP2C19 act	PLAP activator	CYP2C19 inh
CCOC(=O)C1(CCC(C)C)CC(CSc2nc3ccccc3[nH]2)OC1=O (stereo not given)	58*	0.4	0.9	1.2	14
O=C(c1ccco1)n1nc(-c2ccco2)nc1SCc1ccccc1	18	0.8	0.7	0.8	35
Cc1ccc(NC(=O)Cn2cccc2)cc1C	22	0.8	0.5	1.2	47
COCCNC(=O)CSc1nc2ccc(N3CCOCC3)cc2c(=O)n1CCc1ccccc1	64*	0.4	0.4	1.6	61*
CCOC(=O)c1c(C)[nH]c(C(=O)Cn2nnc(-c3ccccc3Cl)n2)c1C	82*	0.2	0.8	0.9	19
Cc1cc(S(=O)(=O)NCc2cccnc2)ccc1-n1cnnn1	-19	1.2	0.6	0.8	37
COC(=O)CN(c1ccc(OC)cc1)S(=O)(=O)c1ccc(OC)c(OC)c1	16	0.8	0.1	1.4	94*
COc1ccc(CCNc2c([N+](=O)[O-])c(=O)oc3ccccc23)cc1OC	44	0.6	0.4	1	59*
CC(=O)Nc1cccc(NC(=O)CCCC(=O)O)c1	3	1	1	0.9	3
O=C(Nc1nncs1)C1(c2ccccc2)CCCC1	41	0.6	1	0.9	5
CCN1c2ccccc2-c2nc3ccccc3n2C1c1ccccn1 (stereo not given)	34	0.7	0.9	1.1	10
O=C(CN(Cc1ccc(Cl)c(Cl)c1)S(=O)(=O)c1ccccc1)N/N=C\c1ccc2c(c1)OCO2	65*	0.4	0.8	1.5	19
C=CCOc1c(Br)cc(CNc2ccc(NC(=O)CCC)cc2)cc1OCC	71*	0.3	0.5	1.4	54*
COc1ccc(Br)c(C(=O)Nn2c(C)nc3ccccc3c2=O)c1	54*	0.5	1.1	1	-11
COc1cc(OC)cc(-c2cc3nc4c(c(N5CCN(c6ncccn6)CC5)n3n2)CCCC4)c1	94*	0.1	0	1.6	95*
CC1CN(c2nc(-c3ccc(Br)cc3)nnc2-c2ccccc2)CC(C)N1 (stereo not given)	12	0.9	0.9	1.3	8
CSc1nc2nc3c(c(=O)n2[nH]1)CCCC3	11	0.9	1.1	1	-7
CC1(c2ccc(Cl)c(Cl)c2)NC(=S)N2C1NC(=S)N2c1ccccc1 (stereo not given)	37	0.6	0.2	1.3	78*
O=c1oc2ccccc2c2c1C(c1ccc(Cl)cc1)Nc1ccc3ccccc3c1-2 (stereo not given)	5	0.9	1	0.7	2
COc1ccc(C2C(C(=O)N3CCCCC3)CC(=O)N2c2ccc(OC)cc2)cc1 (stereo not given)	-44	1.4	1	1.4	1
C=CCNC(=O)CCCc1ccccc1	4	1	0.3	0.9	67*
O=C(CSCc1ccc(F)cc1)Nc1nc2c(s1)CCCC2	41	0.6	0.7	0.9	30
Cc1ccc(N2CN=C(c3ccccc3)NC2=S)cc1	76*	0.2	0	1	99*
COc1ccc(C(=O)Cc2ccc(OC)c(OC)c2)c(OC)c1	9	0.9	0	1.6	99*
COc1cc(NC(=O)Cc2cccs2)ccc1-n1cnnn1	4	1	0.5	1	53*
SMILES	CYP2C9 inhib	CYP2C9 act	CYP2C19 act	PLAP activator	CYP2C19 inh
CSC1=NCCN1C(=O)c1ccco1	19	0.8	1	1	3
O=C1NCCCC1C(=O)Nc1ccccn1 (stereo not given)	2	1	1	1	3
Cc1ccc(C)c(N(CC(=O)N/N=C/c2ccc(-c3ccc([N+](=O)[O-])cc3)o2)S(=O)(=O)c2ccccc2)c1	61*	0.4	0.8	1.1	19
COc1ccccc1C1Nc2cccc3cccc(c23)N1	45	0.6	0.3	0.8	70*
COc1cc(OC)c2nc(C)c3c(c2c1)N(c1ccc(O)cc1)CC3	0	1	0.7	0.7	27
C/C(=N\NC(=O)c1c(Cl)c(C)nn1C)c1cccc(NC(=O)COc2ccc(Cl)cc2)c1	40	0.6	0.7	1.3	34
COP(=O)(/C=C/c1ccccc1)C(O)c1ccc(F)cc1 (stereo not given)	-19	1.2	0.7	0.8	29
CC(C)(C)NC(=O)CC(CC(=O)O)c1ccccc1 (stereo not given)	-2	1	1	1	-4
C=CCSc1nnc2c(n1)OC=Nc1ccc(Br)cc1-2	60*	0.4	0.5	1.2	53*
Cc1ccc(C2N(C)c3ccccc3-c3nc4ccccc4n32)o1 (stereo not given)	93*	0.1	0.1	1.6	87*
CN(C)c1cc(-c2ccccc2)nc(N)n1	14	0.9	0.7	1	32
Cc1nc(SC2C=CS(=O)(=O)C2)n[nH]1 (stereo not given)	1	1	1	0.9	1
CC(NC(=O)c1cccc(Cn2cc([N+](=O)[O-])cn2)c1)c1ccc(C(C)(C)C)cc1 (stereo not given)	81*	0.2	0.4	1.5	61*
c1ccc(-n2c(-c3ccncc3)nnc2-c2ccco2)cc1	50	0.5	0.2	1.2	80*
COc1cccc(NC(=O)Cc2cccs2)c1	21	0.8	0.5	0.9	51*
Cc1cc2n(n1)C(c1sccc1C)Nc1ccccc1-2 (stereo not given)	56*	0.4	0.3	1.3	66*
COC(=O)c1c(NS(=O)(=O)c2ccc3ccccc3c2)sc2c1CCCC2	98*	0	0	1.6	100*
CN(C)c1cccc(C(=O)NCC2CCCO2)c1 (stereo not given)	-1	1	0.7	1	35
C=CCn1c(=S)[nH]c2ccc(Br)cc2c1=O	38	0.6	0.4	1	62*
Cc1nc2c(cnn2-c2ccc(Cl)cc2)c(=O)n1-c1ccc(N2CCC(C)CC2)cc1	2	1	1.1	1	-6
CC(=O)Oc1ccc(C(=O)Nc2ccc3c(c2)C(=O)N(CCC(=O)O)C3=O)cc1	9	0.9	1	1.1	-2
Cc1ccc(CS(=O)(=O)CCC(=O)NCCCOC(C)C)cc1	10	0.9	1.1	1.2	-5
Cc1ccc(Cl)c2c1NC(=O)C2(O)CC(=O)c1ccc(F)cc1 (stereo not given)	2	1	0.7	0.9	34
CCCCc1ccc(S(=O)(=O)NCCc2ccncc2)cc1	68*	0.3	0	0.8	100*
O=C(C1CCCCN1S(=O)(=O)c1ccccc1)N1CCN(C(c2ccccc2)c2ccccc2)CC1 (stereo not given)	39	0.6	0.8	1.3	23
O=C(Nc1nc(=S)ss1)c1ccc(Cl)cc1Cl	94*	0.1	0.8	1.1	24
